Several values for one entry are separate records, joined by “and”; a condition that tells them apart may be missing. Equal entries are not always repeated. Structures can show the parent of a compound that is named as a salt. ± gives the standard deviation.

In this test the test system is THP-1. Kind of test: THP-1 cell loss relative to DMSO control; higher = more host cell loss (toxicity); extreme values may be limits of the assay. Conditions: 10 µM; 4 days; infection: M. tuberculosis H37Rv. How it is done: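 OICR kinase inhibitor library screened in duplicate at 10 uM against M. tuberculosis-infected THP-1 macrophages, 4 days at 37 C. THP-1 cell loss (cytotoxicity or loss of adherence) was quantified from Hoechst-stained nuclei counts by high-content imaging and normalised to the 1% DMSO control; 100 = complete loss of host cells.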
`Fc1ccc(-c2nc3n(c2-c2ccncc2)CCS3)cc1`: the THP-1 cell loss is 7.21% and 5.2%. The figure for `CS(=O)(=O)CCNCc1ccc(-c2ccc3ncnc(Nc4ccc(OCc5cccc(F)c5)c(Cl)c4)c3c2)o1` [Lapatinib ditosylate] is 100%; for `Cc1cc(Nc2nc(N[C@@H](C)c3ccc(F)cc3)c(C#N)cc2F)n[nH]1` it is 39 ± 9.1%; for `Cn1cc(-c2ccc3nnc(C(F)(F)c4ccc5ncccc5c4)n3n2)cn1` it is 13.4 ± 19%. Regarding `O=c1[nH]nc(Sc2ncc([N+](=O)[O-])s2)n1-c1ccc2c(c1)OCCO2`, the THP-1 cell loss worked out at 31.1 ± 44%. In the case of `Cn1c2ccccc2c2c3c(c4c5ccccc5n(CCC#N)c4c21)CNC3=O`, the THP-1 cell loss turned out to be 32.2 ± 18%. Under `CC[C@@H]1C(=O)N(C)c2cnc(Nc3ccc(C(=O)NC4CCN(C)CC4)cc3OC)nc2N1C1CCCC1` stands 100%. Molecule `O=c1cc(-c2cccc3c2Sc2ccccc2S3)oc(N2CCOCC2)c1` had a THP-1 cell loss of 26.6 ± 14%. `O=C(Nc1c[nH]nc1-c1nc2ccc(CN3CCOCC3)cc2[nH]1)NC1CC1` gave a THP-1 cell loss of 100%. For `CC[C@@H]1/C=C(\C)C[C@H](C)C[C@H](OC)[C@H]2O[C@@](O)(C(=O)C(=O)N3CCCC[C@H]3C(=O)O[C@H](/C(C)=C/[C@@H]3CC[C@H](Cl)[C@H](OC)C3)[C@H](C)[C@@H](O)CC1=O)[C@H](C)C[C@@H]2OC` [Pimecrolimus], the THP-1 cell loss amounted to 28.5 ± 3%. Molecule `Cc1ccc([N+](=O)[O-])cc1S(=O)(=O)N(C)/N=C/c1cnc2ccc(Br)cn12` [PIK-75 hydrochloride] returned a THP-1 cell loss of 100%.

The molecule `Nc1nc(OCC2CCCCC2)c2[nH]cnc2n1` yielded a THP-1 cell loss of 3.9 ± 5.5%. Regarding `Cc1ccccc1-n1c(Cn2nc(-c3cccc(O)c3)c3c(N)ncnc32)nc2cccc(C)c2c1=O`, the THP-1 cell loss was determined as 43.9 ± 23%. For the molecule `Nc1nccc(Oc2ccc(NC(=O)c3c[nH]cc(-c4ccc(F)cc4)c3=O)cc2F)c1Cl`, the THP-1 cell loss stood at 48.1 ± 23%. `COc1cc(O)c2c(c1)/C=C/C[C@H](O)[C@H](O)C(=O)/C=C\C[C@H](C)OC2=O` [(5Z)-7-Oxozeaenol] had a THP-1 cell loss of 100%. Molecule `COc1ccc(-c2ccc3c(N4CCOCC4)nc(N4C[C@@H](C)O[C@@H](C)C4)nc3n2)cc1CO` yielded a THP-1 cell loss of 53.5 ± 18%. In the case of `O=c1cc(N2CCOCC2)oc2c(-c3ccccc3)cccc12`, the THP-1 cell loss turned out to be 59.5 ± 13%. Consider `Cc1[nH]c(/C=C2\C(=O)Nc3cc(-c4ccccc4)ccc32)c(C)c1CCC(=O)O`, for which the THP-1 cell loss was determined as 6.62 ± 9.4%. Under `CCCCCCCCCCCCCCCCn1cc[n+](Cc2ccccc2)c1C` stands 100%. The figure for `CS(=O)(=O)c1cccc(CNc2nc(Nc3ccc4c(c3)CCC(=O)N4)ncc2C(F)(F)F)c1` is 56.3 ± 6%.

Consider `CN1CCC(CNc2ccc3ncc(-c4cccc(OC(F)(F)F)c4)n3n2)CC1`, for which the THP-1 cell loss came to 55.8 ± 30%. `FC(F)(F)c1ccc(/C=C/c2nc(COc3ccc(CCCCn4ccnn4)cc3)co2)cc1` [Mubritinib] showed a THP-1 cell loss of 51 ± 24%. As to `Cn1cnc2c(NCc3ccccc3)nc(NCCO)nc21` [Olomoucine], the THP-1 cell loss amounted to 3.14 ± 4.4%. Molecule `NCc1ccc(Nc2ncc(F)c(Nc3ccccc3)n2)cc1` [Dianilinopyrimidine_01] had a THP-1 cell loss of 88.5 ± 16%.

In turn, `COc1ccc(-c2cc3nccn3c(Nc3ncccc3C(N)=O)n2)cc1OC` [BAY 61-3606 hydrochloride] yielded a THP-1 cell loss of 100%. As for `COc1cc2ncnc(Nc3ccc(O)c(Br)c3)c2cc1OC`, the THP-1 cell loss is 15.2 ± 1.4%. Consider `CCCS(=O)(=O)Nc1ccc(F)c(C(=O)c2c[nH]c3ncc(-c4ccc(Cl)cc4)cc23)c1F`, for which the THP-1 cell loss is 100%. `CSc1cccc(Nc2ncc3cc(-c4c(Cl)cccc4Cl)c(=O)n(C)c3n2)c1` registered a THP-1 cell loss of 100%. `Cc1ccc(C(=O)Nc2cccc(C(F)(F)F)c2)cc1-c1ccc2nc(NCCN3CCOCC3)ncc2c1` gave a THP-1 cell loss of 100%. The molecule `Fc1ccc(Cl)cc1-c1nc(Nc2ccncc2)c2nccnc2n1` displayed a THP-1 cell loss of 7.31 ± 3.9%.

In turn, `COc1ccc2c3n(c(=NC(=O)c4cccnc4)nc2c1OC)CCN3` showed a THP-1 cell loss of 32.5 ± 0.91%. On to `COc1ccc(OC)c2c(=S)c3ccccc3[nH]c12`, for which the THP-1 cell loss was determined as 9.79 ± 3.8%. Regarding `O=C(NOC[C@H](O)CO)c1ccc(F)c(F)c1Nc1ccc(I)cc1F`, the THP-1 cell loss amounted to 100%.

`CC(C)N(CCC(=O)c1ccc2ccccc2c1)Cc1ccccc1`: the THP-1 cell loss was 3.99 ± 5.6%. For the molecule `c1cc(-c2cnn3cc(-c4ccc(OCCN5CCCCC5)cc4)cnc23)ccn1` [Dorsomorphin dihydrochloride], the THP-1 cell loss came to 100%.

The values are drawn from the supplement of paper PMC7530171.
